The test system of the test is U-2932. Kind of test: growth inhibition by drug alone (1 - RLU/untreated control) (fraction); higher = stronger inhibition. The settings on record: 177Lu-lilotomab satetraxetan 0 ug/ml. How it is done:
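U-2932 ABC-DLBCL cells were pretreated or not for 18 h with 1 ug/ml 177Lu-lilotomab satetraxetan (600 MBq/mg), washed and seeded (3000 cells/well) on 384-well plates pre-printed with the Selleck Cambridge Cancer Compound library. Viability was read by RealTime-Glo luminescence on days 3-6 after seeding. Effect = 1 - RLU/mean RLU of the 48 untreated no-drug control wells per plate; Bliss score = (M-E)/(1-Fa), with E the expected Bliss-additive effect.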

Molecules are shown by their SMILES.

As for `Cc1cn(-c2cc(NC(=O)c3ccc(C)c(Nc4nccc(-c5cccnc5)n4)c3)cc(C(F)(F)F)c2)cn1` [Nilotinib (AMN-107)], the “growth inhibition by drug alone” value is 0.0488 (10 nM, time (day): 3); 0.0185 (10 nM, time (day): 4); -0.0493 (10 nM, time (day): 5); -0.187 (10 nM, time (day): 6); -0.0166 (1000 nM, time (day): 3); 0.0185 (1000 nM, time (day): 4). Also, the “growth inhibition by drug alone” value reads like this: (1000 nM, time (day): 5) -0.0481; (1000 nM, time (day): 6) -0.136.

Regarding `COc1cc([C@@H]2c3cc4c(cc3[C@@H](O[C@@H]3O[C@@H]5CO[C@@H](C)O[C@H]5[C@H](O)[C@H]3O)[C@H]3COC(=O)[C@H]23)OCO4)cc(OC)c1O` [Etoposide (VP-16)], the “growth inhibition by drug alone” value (10 nM, time (day): 3) is -0.0657; the “growth inhibition by drug alone” value (10 nM, time (day): 4) is -0.0505; the “growth inhibition by drug alone” value (10 nM, time (day): 5) was -0.0531; the “growth inhibition by drug alone” value (10 nM, time (day): 6) was -0.0136; the “growth inhibition by drug alone” value (1000 nM, time (day): 3) stood at 0.738; the “growth inhibition by drug alone” value (1000 nM, time (day): 4) was found to be 0.843. For the same compound, the “growth inhibition by drug alone” value (1000 nM, time (day): 5) is 0.913 and the “growth inhibition by drug alone” value (1000 nM, time (day): 6) came out at 0.949.

As for `Cc1cnc(Nc2ccc(OCCN3CCCC3)cc2)nc1Nc1cccc(S(=O)(=O)NC(C)(C)C)c1`, the “growth inhibition by drug alone” value was -0.0562 (10 nM, time (day): 3); -0.0523 (10 nM, time (day): 4); -0.0582 (10 nM, time (day): 5); -0.0993 (10 nM, time (day): 6); 0.149 (1000 nM, time (day): 3); 0.111 (1000 nM, time (day): 4). Also, the “growth inhibition by drug alone” value runs as follows: (1000 nM, time (day): 5) -0.00563; (1000 nM, time (day): 6) 0.00366.

Turning to `CN(C)CCCCSC(=N)N`, the “growth inhibition by drug alone” value by setting is: (10 nM, time (day): 3) 0.0803; (10 nM, time (day): 4) 0.0562; (10 nM, time (day): 5) -0.0181; (10 nM, time (day): 6) -0.016; (1000 nM, time (day): 3) -0.0315; (1000 nM, time (day): 4) 0.00953. The “growth inhibition by drug alone” value runs as follows: (1000 nM, time (day): 5) -0.0703; (1000 nM, time (day): 6) -0.245.

Take `O=c1cc(N2CCOCC2)oc2c(-c3cccc4c3sc3ccccc34)cccc12`: the “growth inhibition by drug alone” value (10 nM, time (day): 3) came out at 0.114; the “growth inhibition by drug alone” value (10 nM, time (day): 4) was 0.0778; the “growth inhibition by drug alone” value (10 nM, time (day): 5) was -0.0783; the “growth inhibition by drug alone” value (10 nM, time (day): 6) is -0.126; the “growth inhibition by drug alone” value (1000 nM, time (day): 3) was 0.206; the “growth inhibition by drug alone” value (1000 nM, time (day): 4) stood at 0.176. For the same compound, the “growth inhibition by drug alone” value is, setting by setting: (1000 nM, time (day): 5) 0.0314; (1000 nM, time (day): 6) -0.00386.

Source of the values: the supplement of paper PMC6897291.
